Source: PubChem BioAssay (NCI)
Compounds without any hit were thinned out: in the full panel of roughly 83,000, 20% have a hit.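 Percent growth is the endpoint: 0 to 100 indicates growth inhibition (40 means 60% inhibition), 0 means no net growth, and negative values indicate cell death.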 A number with no mark means an inactive call. The source made the active and inactive calls. The calls were made as follows: active = growth percent below 10; inactive = the rest.

Legend:
Test in all cases: NCI-60 one-dose screen, 48 h (100 = growth as untreated, 0 = no growth, -100 = all killed)
Settings in all cases: 10 µM unless noted
SK-MEL-2 melanoma = tested on: SK-MEL-2 melanoma
EKVX NSCLC = tested on: EKVX NSCLC
SN12C renal = tested on: SN12C renal
UO-31 renal = tested on: UO-31 renal
TK-10 renal = tested on: TK-10 renal
ACHN renal = tested on: ACHN renal
CAKI-1 renal = tested on: CAKI-1 renal
A498 renal = tested on: A498 renal
CCRF-CEM leukemia = tested on: CCRF-CEM leukemia
MOLT-4 leukemia = tested on: MOLT-4 leukemia
SR leukemia = tested on: SR leukemia
RPMI-8226 leukemia = tested on: RPMI-8226 leukemia
OVCAR-8 ovarian = tested on: OVCAR-8 ovarian
OVCAR-5 ovarian = tested on: OVCAR-5 ovarian
OVCAR-4 ovarian = tested on: OVCAR-4 ovarian
SK-OV-3 ovarian = tested on: SK-OV-3 ovarian
IGROV1 ovarian = tested on: IGROV1 ovarian
HS 578T breast = tested on: HS 578T breast
NCI/ADR-RES ovarian = tested on: NCI/ADR-RES ovarian
OVCAR-3 ovarian = tested on: OVCAR-3 ovarian

| Compound | growth (SK-MEL-2 melanoma) | growth (EKVX NSCLC) | growth (SN12C renal) | growth (UO-31 renal) | growth (TK-10 renal) | growth (ACHN renal) | growth (CAKI-1 renal) | growth (A498 renal) | growth (CCRF-CEM leukemia) | growth (MOLT-4 leukemia) | growth (SR leukemia) | growth (RPMI-8226 leukemia) | growth (OVCAR-8 ovarian) | growth (OVCAR-5 ovarian) | growth (OVCAR-4 ovarian) | growth (SK-OV-3 ovarian) | growth (IGROV1 ovarian) | growth (HS 578T breast) | growth (NCI/ADR-RES ovarian) | growth (OVCAR-3 ovarian) |
| --- | --- | --- | --- | --- | --- | --- | --- | --- | --- | --- | --- | --- | --- | --- | --- | --- | --- | --- | --- | --- |
| CC(C)(C)c1ccc(-c2nnc(-c3nc4ccccc4nc3Cl)o2)cc1 | 63.8% | 99.2% | 86.2% | 79.4% | 107% | 102% | 89.2% | 89.4% | 103% | 101% | 91.3% | 65.9% | 84.2% | 99.1% | 82.2% | 95.9% | 72.5% | -8.86% (active) | 82.5% |  |
| Cc1ccc2c(c1)C13C(=C2Br)CCCN1C(=O)c1ccccc13 (stereo not drawn) | 100% | 91.3% | 92.5% | 76.5% | 99.9% | 95.5% | 75.8% | 92.4% | 79.7% | 79.8% | 47.2% | 80.4% | 99.5% | 96.6% | 91.8% | 96.2% | 88.5% | 94.3% | 88.4% | 94.8% |
| CS(=O)(=O)Nc1cc(-c2ccc3ncc(C#N)c(NCc4ccccc4F)c3c2)cnc1Cl | -52.3% (active) | 0.584% (active) | 16.8% | 4.65% (active) | -11.1% (active) | 10.9% | -8.09% (active) | -42.9% (active) | 13.3% | -15.8% (active) | 3.57% (active) | -22% (active) | 7.93% (active) | 16.8% | 12.6% | -13.7% (active) | -29.1% (active) | -22% (active) | 25% | 3.41% (active) |
| CN1CCN(Cc2ccc(NC(=O)c3cncc(C#Cc4cnc5ccc(NCCCO)nn45)c3)cc2C(F)(F)F)CC1 | -90.8% (active) | -3.09% (active) | 15.6% | -1.42% (active) | -28.7% (active) | 3.14% (active) | -1.99% (active) | -98.8% (active) | 6.66% (active) | 8.92% (active) | -15.6% (active) | -36.9% (active) | -8.06% (active) | 4.78% (active) | -19.9% (active) | -47.5% (active) | 9.68% (active) | -26.5% (active) | 74.1% |  |
| CCOP(=O)(OCC)OC[C@]12CCC(C)(C)C=C1[C@H]1CC[C@@H]3[C@@]4(C)CC[C@H](OP(=O)(OCC)OCC)C(C)(C)[C@@H]4CC[C@@]3(C)[C@]1(C)CC2 | -60.9% (active) | -10.3% (active) | -70.6% (active) | -61% (active) | -18% (active) | -8.2% (active) | -63% (active) | -8.86% (active) | -23.2% (active) | -20.4% (active) | -27.4% (active) | -43% (active) | -27.3% (active) | -26.8% (active) | -1.21% (active) | -2.62% (active) | -20% (active) | -13.5% (active) | 0.702% (active) | -85.5% (active) |
| CC1=N[C@@H]2CN(C(=O)OC(C)(C)C)C[C@@H]2n2c1cc1ccccc1c2=O | 102% | 103% | 97.1% | 74.9% | 123% | 92.6% | 80.2% | 114% | 105% | 106% | 99.9% | 101% | 101% | 107% | 107% | 92.5% | 107% | 101% | 100% |  |
| N#Cc1cccc(NC(=O)c2cc(-c3ccc(F)cc3F)ccc2O)c1 | 0.79% (active) | 10.3% | 4.45% (active) | -14.2% (active) | 19.3% | 5.79% (active) | -16.7% (active) | -33.1% (active) | 20.1% | 6.28% (active) | 27.3% | -8.42% (active) | 10.8% | 14.6% | 8.85% (active) | 5.89% (active) | 13.2% | 3.15% (active) | 4.64% (active) | 9.74% (active) |
| COc1ccc(CCOc2cc3c(cc2OC)CCN(C(=O)NCc2cocn2)C3c2ccc(C)cc2C)cc1 (stereo not drawn) | -7.32% (active) | 39.7% | 19.7% | 24.7% | 49.8% | 18.5% | 13.2% | -2.94% (active) | 26.4% | 21.8% | 5.38% (active) | 7.04% (active) | 17.9% | 28.6% | 51.5% | 38% | 12.9% | -4.03% (active) | 4.95% (active) |  |
| CCNC(=O)N1CCc2cc(OC)c(OCCc3ccc(OC)c(N)c3)cc2C1c1cc(C)c(C)cc1C (stereo not drawn) | 33.2% | 58.3% | 39.4% | 38.4% | 68% | 32.5% | 30.1% | 20% | 46.7% | 32.3% | 15.1% | 32.4% | 39% | 51.7% | 62.6% | 61.4% | 31.9% | 36.1% | 20.8% |  |
| CCCn1cnc2c(c1=N)C(c1ccc(Cl)cc1)c1sc3c(C)cccc3c1O2 (stereo not drawn) | 33.5% | 42.7% | 17.9% | 32.2% | 93.3% | 29.1% | 29.8% | -13.1% (active) | 3.96% (active) | 15.5% | 12.6% | 1.37% (active) | 23.5% | 34.2% | 89.2% | 44.2% | 23.7% | 15.4% | 7.18% (active) | 2.26% (active) |
| COc1ccc(/C=C/C(=O)c2cccc(NC(=O)CSc3nc4ccccc4c(=O)n3-c3ccccc3)c2)cc1OC | 104% | 103% | 105% | 91.9% | 125% | 100% | 88% | 99.4% | 115% | 91.1% | 73% | 67.9% | 102% | 111% | 98.8% | 120% | 105% | 100% | 105% |  |
| O=S(=O)(NC1c2ccccc2C[C@H]1O)c1ccc(Cl)cc1Cl (stereo partly drawn) | 101% | 98.8% | 96.8% | 68.7% | 119% | 96.2% | 82.4% | 103% | 105% | 105% | 87.2% | 107% | 98.4% | 102% | 97.4% | 97.3% | 99.2% | 93.7% | 99.5% |  |
| O=C(CSc1nnc(-c2ccc(Cl)cc2)n1-c1ccccc1)Nc1ccc(Br)cc1 | 80.9% | 24.9% | -42.9% (active) | -19.4% (active) | -55.7% (active) | -81.9% (active) | -53.6% (active) | -60.8% (active) | 41% | 61.1% | 13.3% | 17.5% | -27.5% (active) | 2.37% (active) | -1.23% (active) | -35.9% (active) | 16.6% | 17.8% | 12.3% | -24.5% (active) |
| COC(=O)c1ccc(NC2=C/C(=N/S(=O)(=O)c3ccc(C(=O)O)cc3)c3ccccc3C2=O)cc1 | 4.1% (active) | 88.3% | -71.3% (active) | -1.04% (active) | 156% | -11.2% (active) | 20.4% | 119% | 4.48% (active) | -15% (active) | 0.0887% (active) | 2.88% (active) | 9.15% (active) | 18.8% | -56.5% (active) | 106% | 11.3% | -13.6% (active) | 4.23% (active) | -28.6% (active) |
| CCNC(=O)Oc1ccc(/C(=C(/C)c2ccccc2)c2ccc(OCCN3CCCCCC3)cc2)cc1 | -30% (active) | 52.4% | 26.4% | -20.3% (active) | 66.5% | 18.9% | 8.75% (active) | 26.6% | 7.24% (active) | 2.51% (active) | 0.632% (active) | -32.8% (active) | 7.06% (active) | 35.1% | 36.4% | 51.8% | 32.9% | -12.8% (active) | 24.4% | 6.04% (active) |
